According to PubChem BioAssay (EPA / NIEHS):
Records with an inconclusive call do not appear. Calls of active or inactive are those of the source. How the source made its calls, unless noted: active means hit-call score of the fitted dose curve at least 0.9, where 1 is the maximum; inactive means score below 0.9.

Experiments:
[1] = target: Myc proto-oncogene protein (Homo sapiens) (UniProt P01106); assay: ATG_Myc_CIS: Attagene CIS-FACTORIAL HepG2 Assay for human Myelocytomatosis (Myc) Proto-Oncogene Transcription Factor (AID 2282990); conditions: HepG2, Attagene cis-reporter transcription factor activity; actives raise or lower the signal
Summary of the method: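 HepG2, transient MRTU transfection (cis promoters, endogenous TFs); 24 h dosing; TriZol RNA → oligo(dT) RT → PCR → 6-FAM primer extension → HpaI cut → CE. Bidirectional fit vs DMSO.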

[2] = ATG_NF_kB_CIS: Attagene CIS-FACTORIAL HepG2 Assay for human Nuclear Factor Kappa B (NF-kB) (AID 2282991); conditions: HepG2 Attagene cis-factorial NF-kB reporter mRNA; actives raise or lower the signal
Summary of the method: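 Multiplexed cis-reporter assay in transiently transfected HepG2. 24 h treatment; RNA isolated, RT-PCR, labelled fragments resolved by CE. DMSO baseline.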

[3] = ATG_NRF2_ARE_CIS: Attagene CIS-FACTORIAL HepG2 Assay for human Nuclear Factor Erythroid 2 Related Factor 2 (NFR2) response to Antioxidant Response Elements (ARE) (AID 2282992); conditions: HepG2 Attagene ARE/NRF2 reporter, transcription factor activity; actives raise or lower the signal;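 on AC50: reporter mRNA level measured by RT-PCR and capillary electrophoresis fluorescence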
Summary of the method: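 HepG2 cells transiently transfected with multiplexed cis-element reporter constructs, 24 h after chemical dosing; reporter mRNA quantified by RT-PCR, fluorescent primer extension, HpaI digestion and capillary electrophoresis. Bidirectional fit relative to DMSO.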

[4] = ATG_Oct_MLP_CIS: Attagene CIS-FACTORIAL HepG2 Assay for human Octamer-Binding Transcription Factor (Oct) (AID 2282993); conditions: HepG2 Attagene cis-factorial Oct reporter, mRNA; actives raise or lower the signal
Summary of the method: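 Read-out: reporter mRNA via RT-PCR plus capillary electrophoresis of 6-FAM-labelled fragments. Transiently transfected HepG2, 24 h exposure, endogenous TF activity on cis elements. Gain or loss of signal fitted relative to DMSO.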

[5] = target: Cellular tumor antigen p53 (Homo sapiens) (UniProt P04637); assay: ATG_p53_CIS: Attagene CIS-FACTORIAL HepG2 Assay for human p53 Transcription Factor (AID 2282994); conditions: HepG2 p53 cis-element reporter, Attagene mRNA; actives raise or lower the signal
Summary of the method: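 HepG2 cells transiently transfected with cis-regulated multiple reporter transcription units, dosed 24 h. Reporter mRNA measured by RT-PCR, 6-FAM primer extension, HpaI digestion and capillary electrophoresis; bidirectional fit relative to DMSO.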

[6] = BSK_3C_TissueFactor: BioMAP Diversity Plus: 3C Assay for Tissue Factor Biomarker Activity (AID 2282997); conditions: BioMAP 3C HUVEC, tissue factor biomarker readout; actives raise or lower the signal
Summary of the method: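 Dosing of human umbilical vein endothelial cells preceded a 24 h incubation. Tissue Factor was then read by ELISA, with increases and decreases both scored relative to DMSO controls.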

[7] = BSK_3C_uPAR: BioMAP Diversity Plus: 3C Assay for Urokinase-type plasminogen activator receptor (uPAR) Biomarker Activity (AID 2282998); conditions: BioMAP 3C HUVEC, uPAR biomarker ELISA; actives raise or lower the signal
Summary of the method: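 HUVEC primary cells; 24 h post-dose; uPAR by ELISA; gain or loss of signal fitted bidirectionally vs DMSO baseline.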

[8] = BSK_3C_VCAM1: BioMAP Diversity Plus: 3C Assay for Vascular cell adhesion molecule 1 (VCAM1) Biomarker Activity (AID 2282999); conditions: BioMAP 3C HUVEC, VCAM1 ELISA, cytokine-stimulated; actives raise or lower the signal
Summary of the method: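 Endothelial cells from human umbilical vein are treated with test chemical. At 24 h, VCAM-1 is measured by ELISA, and responses in either direction are fitted relative to DMSO.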

[9] = BSK_4H_Eotaxin3: BioMAP Diversity Plus: 4H Assay for Eotaxin 3 Biomarker Activity (AID 2283000); conditions: primary human endothelial cells (HUVEC); actives raise or lower the signal
Summary of the method: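 Human umbilical vein endothelial cells (BSK_4H system) dosed with test chemical; Eotaxin-3 (CCL26) measured by ELISA 24 h after dosing. Bidirectional curve fitting relative to DMSO negative control as baseline.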

[10] = target: human Peroxisome Proliferator-activated Receptor alpha (PPARa), PPARA (gene 5465) (UniProt Q07869); assay: ATG_PPARa_TRANS: Attagene TRANS-FACTORIAL HepG2 Assay for human Peroxisome Proliferator-activated Receptor alpha (PPARa) (AID 2283001; active means hit-call score of the fitted dose curve at least 0.9, where 1 is the maximum;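 on AC50: potency for gain of reporter signal over DMSO so agonist or activator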)
Summary of the method: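 Reporter transcripts from GAL4-UAS units in transfected HepG2 were quantified 24 h after dosing. Detection used reverse transcription, PCR, fluorescent primer extension and capillary electrophoresis, with DMSO as baseline.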

Measured: AC50

Cellular tumor antigen p53 (Homo sapiens), sequence (P04637 whole entry, looked up): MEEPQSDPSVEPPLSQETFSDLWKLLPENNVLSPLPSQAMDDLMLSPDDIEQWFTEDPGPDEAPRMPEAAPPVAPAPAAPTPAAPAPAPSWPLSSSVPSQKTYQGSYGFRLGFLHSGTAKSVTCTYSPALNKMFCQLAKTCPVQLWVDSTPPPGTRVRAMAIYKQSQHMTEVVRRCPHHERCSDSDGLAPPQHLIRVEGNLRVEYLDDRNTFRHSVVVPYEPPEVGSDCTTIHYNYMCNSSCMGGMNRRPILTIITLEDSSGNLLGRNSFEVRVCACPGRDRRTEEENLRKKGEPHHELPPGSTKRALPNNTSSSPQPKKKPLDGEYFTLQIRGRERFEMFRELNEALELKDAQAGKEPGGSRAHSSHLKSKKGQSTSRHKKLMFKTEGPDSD
human Peroxisome Proliferator-activated Receptor alpha (PPARa), PPARA (gene 5465), sequence (Q07869 whole entry, looked up, the tested form may be a part): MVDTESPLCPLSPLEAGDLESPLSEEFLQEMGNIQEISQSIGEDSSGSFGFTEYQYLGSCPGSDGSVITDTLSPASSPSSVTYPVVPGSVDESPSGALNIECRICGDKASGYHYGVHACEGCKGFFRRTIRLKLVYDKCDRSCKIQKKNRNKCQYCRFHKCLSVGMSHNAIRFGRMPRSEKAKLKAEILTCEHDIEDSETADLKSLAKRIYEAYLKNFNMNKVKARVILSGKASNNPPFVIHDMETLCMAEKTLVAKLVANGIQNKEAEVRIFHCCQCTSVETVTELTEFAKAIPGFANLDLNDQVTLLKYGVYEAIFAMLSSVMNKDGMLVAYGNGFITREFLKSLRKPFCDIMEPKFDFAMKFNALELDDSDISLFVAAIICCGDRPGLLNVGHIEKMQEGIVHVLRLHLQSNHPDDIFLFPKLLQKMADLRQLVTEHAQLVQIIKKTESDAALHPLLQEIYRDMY
Myc proto-oncogene protein (Homo sapiens), sequence (P01106 whole entry, looked up): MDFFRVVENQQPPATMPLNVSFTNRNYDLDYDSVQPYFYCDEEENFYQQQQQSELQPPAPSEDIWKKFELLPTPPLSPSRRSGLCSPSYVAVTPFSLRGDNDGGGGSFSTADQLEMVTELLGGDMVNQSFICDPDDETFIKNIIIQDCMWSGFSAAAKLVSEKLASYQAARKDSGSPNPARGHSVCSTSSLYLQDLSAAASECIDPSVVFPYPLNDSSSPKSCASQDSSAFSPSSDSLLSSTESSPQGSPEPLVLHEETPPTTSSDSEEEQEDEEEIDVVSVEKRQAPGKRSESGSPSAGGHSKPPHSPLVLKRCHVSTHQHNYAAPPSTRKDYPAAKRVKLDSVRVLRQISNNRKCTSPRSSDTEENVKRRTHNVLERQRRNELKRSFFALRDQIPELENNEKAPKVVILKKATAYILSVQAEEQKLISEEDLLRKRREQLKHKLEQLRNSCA

C=CCOC(=O)c1ccccc1C(=O)OCC=C
active: [3] 27.2 µM
inactive: all other assays above

Cc1ccc(C(C)C)c(O)c1
active: [3] 100 µM | [6] 1.38 µM
inactive: all other assays above

CCCCN(CCCC)CCCC
inactive: all assays above

CCCCCCCCCCO
active: [2] 144 µM | [3] 158 µM | [4] 173 µM | [10] 128 µM
inactive: all other assays above

Cc1nc(-c2ccc3c(c2)CCN(CCC2CCC(NC(=O)/C=C/c4ccc(F)cc4)CC2)CC3)no1 (stereo not given)
active: [8] 12.8 µM | [9] 12.9 µM
inactive: all other assays above

CC(=O)Oc1ccccc1C(=O)O
active: [3] 68 µM | [4] 177 µM
inactive: all other assays above

CCCCCCCC=O
inactive: all assays above

CCCCC(CC)COC(=O)CC(C(=O)OCC(CC)CCCC)S(=O)(=O)O (stereo not given)
active: [3] 11.1 µM | [6] 31.8 µM | [7] 31.1 µM | [8] 38.9 µM | [9] 36.5 µM
inactive: [1] | [2] | [4] | [5] | [10]

CCCCCCOCCO
inactive: all assays above

CCCCCC(=O)O
inactive: all assays above

Cc1ccc(C)c(O)c1C
inactive: all assays above

Cc1oc(-c2ccccc2)nc1CCOc1cccc2c1ccn2CCC(=O)O
active: [3] 31.4 µM | [10] 3.95 µM
inactive: all other assays above

COc1ccc(C)cc1N
inactive: all assays above

Cc1cccc(C)c1O
inactive: all assays above

O=c1c(O)c(-c2ccc(O)c(O)c2)oc2cc(O)cc(O)c12
active: [3] 27 µM | [5] 65.6 µM | [6] 15.6 µM | [7] 13.7 µM | [8] 32 µM | [9] 24.4 µM
inactive: [1] | [2] | [4] | [10]

Cc1ccc(Cl)cc1
not listed: [2] | [10]
inactive: all other assays above

CC(=O)OC/C=C(\C)CCC=C(C)C
not listed: [2] | [10]
inactive: all other assays above

CCCCCCCCCCCCCO
active: [3] 57.4 µM | [6] 33.1 µM | [7] 33.7 µM | [8] 35.6 µM | [9] 38.8 µM | [10] 24.3 µM
inactive: [1] | [4] | [5]

CCCCCCCCCCCCCCCC
not listed: [2]
inactive: all other assays above

Cc1ccccc1Cl
not listed: [2] | [10]
inactive: all other assays above

NS(=O)(=O)c1cc2c(cc1Cl)NCNS2(=O)=O
not listed: [2] | [10]
inactive: all other assays above

FC(F)(F)C(F)(F)C(F)(F)C(F)(F)C(F)(F)C(F)(F)CCI
not listed: [2]
inactive: all other assays above

CC(CO)OC(C)CO (stereo not given) (tested in a mixture with another compound)
inactive: all assays above

COCCOC[C@H](CC1(C(=O)NC2CCC(C(=O)O)CC2)CCCC1)C(=O)Oc1ccc2c(c1)CCC2 (stereo not given in full)
not listed: [2]
inactive: all other assays above

CC(=O)OCCOCCOCCOC(C)=O
not listed: [2] | [10]
inactive: all other assays above

COc1cc(/C=C/C(=O)CC(=O)/C=C/c2ccc(O)c(OC)c2)ccc1O
active: [2] 33.4 µM | [3] 8.71 µM | [4] 33.4 µM | [5] 50.2 µM
inactive: [1] | [10]

COc1ccc2c(c1)c(CC(=O)O)c(C)n2C(=O)c1ccc(Cl)cc1
not listed: [2]
inactive: all other assays above

CCCCCCCCCCCC(=O)OC
inactive: all assays above

Cc1cc(NC(=O)C(=O)O)cc(C)c1Oc1ccc(O)c2c1CCC2
not listed: [2]
inactive: all other assays above

CCCCc1ccc2c(n1)[C@@H](c1ccc(OC)cc1C[C@H](C)C(=O)O)[C@H](C(=O)O)[C@H]2c1ccc2c(c1)OCO2
not listed: [2]
inactive: all other assays above

C=CCc1ccc(O)c(OC)c1
active: [3] 27 µM
not listed: [2]
inactive: all other assays above

Cc1c(C(=O)O)c(O)cc2c1C(=O)c1c(O)c([C@@H]3O[C@H](CO)[C@@H](O)[C@H](O)[C@H]3O)c(O)c(O)c1C2=O
not listed: [2]
inactive: all other assays above

COc1cc(-c2nc(NC(=O)c3cc4cc(C)cc(C)c4n3CC(=O)O)sc2CCC2CCCCC2)c(OC)cc1Cl
active: [2] 26.7 µM | [3] 3.45 µM | [4] 5.48 µM | [6] 2.98 µM | [7] 2.92 µM | [8] 4.86 µM | [9] 3.77 µM
inactive: [1] | [5] | [10]

CCOC(=O)CCC(=O)OCC
not listed: [2] | [10]
inactive: all other assays above

O=C(O)Cc1ccccc1Nc1c(Cl)cccc1Cl
not listed: [2]
inactive: all other assays above

COc1cc(S(=O)(=O)O)c(C)cc1N=Nc1c(O)ccc2cc(S(=O)(=O)O)ccc12
not listed: [2] | [10]
inactive: all other assays above

CN1CCCC1=O
not listed: [2] | [10]
inactive: all other assays above

CCCc1cc(=O)[nH]c(=S)[nH]1
active: [9] 0.666 µM
not listed: [2] | [10]
inactive: all other assays above

CCOc1ccc2c(c1)C(C)=CC(C)(C)N2
active: [3] 27.1 µM | [4] 142 µM
not listed: [2]
inactive: all other assays above

CC=Cc1ccc(O)c(OC)c1
active: [3] 16.2 µM
not listed: [2]
inactive: all other assays above

O=c1[nH]cc(F)c(=O)[nH]1
active: [5] 11.5 µM
not listed: [2]
inactive: all other assays above

CC(=O)C(C)=CC1C(C)=CCCC1(C)C (stereo not given)
not listed: [2]
inactive: all other assays above

NCCO
not listed: [2] | [10]
inactive: all other assays above

CCCCOC(=O)CCCCCCCCC(=O)OCCCC
active: [5] 156 µM | [10] 37 µM
inactive: all other assays above

COc1ccc(S(=O)(=O)N2C(=O)[C@@](c3ccccc3OC)(N3C[C@H](O)C[C@H]3C(=O)N(C)C)c3cc(Cl)ccc32)c(OC)c1
inactive: [1] | [3] | [6] | [9]
active: [4] 38 µM | [5] 49.7 µM | [7] 20 µM | [8] 28.8 µM
